According to PubChem BioAssay (Tox21):
Inconclusive results are not listed. Active and inactive are the calls of the source. Unless noted, the call rests on the fitted dose curve; in most records, active means well fitted curve in the direction sought with a large enough effect in the repeat runs; inconclusive means weak or mixed curves; inactive means no such curve, though single readings can be large; an effect the other way counts as inactive or inconclusive.

Key:
[1] = qHTS assay for small molecules that induce genotoxicity in human embryonic kidney cells expressing luciferase-tagged ATAD5 - cell viability (AID 651634; calls by dose curve; further: nearly all actives have a fitted effect of over 25% in size)
Summary of the method: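 Fluorescence from CellTiter-Fluor, reporting protease activity within live cells, served as the viability read-out. HEK293T cells carrying luciferase-tagged ATAD5 had been treated with compound for 15.5 hr at 37C.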

[2] = qHTS assay for small molecule disruptors of the mitochondrial membrane potential (AID 720635); further: potency means the concentration at half of the fitted maximal effect
Summary of the method: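 HepG2 cells exposed to compound 1 hr at 37C, then Mito-MPS dye 30 min. Ratio read of aggregate (540/590 nm) versus monomer (490/535 nm) fluorescence.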

[3] = qHTS assay to test for compound auto fluorescence at 590 nm (red) in HepG2 cells (AID 720674)
Summary of the method: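 HepG2 cells, 2,000 per well in MEM with 10% FBS, attached overnight at 37 C, then got 23 nL compound or DMSO. After 1 hr at 37 C, 5% CO2, red fluorescence was read at 540/590 nm against Rose Bengal sodium as reference.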

[4] = qHTS assay to test for compound auto fluorescence at 460 nm (blue) in HEK293 cells (AID 720678); further: potency means the concentration at half of the fitted maximal effect
Summary of the method: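 HEK293, 2,000 cells/well, 10% dialyzed FBS; attach 4-5 hr 37C; pin compound or DMSO; o/n 37C/5% CO2; fluorescence 405/460 nm; triamterene-equivalent units.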

[5] = qHTS assay to test for compound auto fluorescence at 590 nm (red) in HEK293 cells (AID 720679)
Summary of the method: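 Intensity at 540nm excitation and 590nm emission is reported as Rose Bengal sodium-equivalent autofluorescence. Measurements followed overnight exposure (37C, 5% CO2) of HEK293 cells, 2,000 per well, to 23 nL compound.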

[6] = qHTS assay to test for compound auto fluorescence at 535 nm (green) in HEK293 cells (AID 720680)
[7] = qHTS assay to test for compound auto fluorescence at 460 nm (blue) in HEK293 cell free culture (AID 720681); further: potency means the concentration at half of the fitted maximal effect
Summary of the method: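 Compounds were added to cell-free DMEM with 10% FBS and fluorescence read directly. The blue channel used 405 nm excitation and 460 nm emission, with triamterene as the reference fluorophore.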

[8] = qHTS assay to test for compound auto fluorescence at 590 nm (red) in HEK293 cell free culture (AID 720683)
Summary of the method: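 Cell-free wells of DMEM with 10% FBS received compound, and intrinsic fluorescence was read at excitation/emission 540/590 nm. Values expressed as equivalence to Rose Bengal sodium.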

[9] = qHTS assay to test for compound auto fluorescence at 590 nm (red) in HepG2 cell free culture (AID 720684)
Summary of the method: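 Compounds are added to culture medium (MEM, 10% FBS) lacking cells, then fluorescence is read at excitation 540 nm, emission 590 nm, with Rose Bengal sodium as the equivalency standard.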

[10] = qHTS assay to test for compound auto fluorescence at 460 nm (blue) in HepG2 cell free culture (AID 720685); further: potency means the concentration at half of the fitted maximal effect
Summary of the method: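 Compound (23 nL) or DMSO pinned into cell-free MEM with 10% FBS; blue fluorescence read at 405/460 nm excitation/emission, expressed as auto-fluorescence equivalency to triamterene.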

[11] = qHTS assay to test for compound auto fluorescence at 535 nm (green) in HepG2 cell free culture (AID 720686)
[12] = qHTS assay to test for compound auto fluorescence at 460 nm (blue) in HepG2 cells (AID 720687); further: potency means the concentration at half of the fitted maximal effect
Summary of the method: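 HepG2 cells in MEM with 10% FBS, attached overnight at 37 C, were exposed to compound or DMSO for 1 hr at 37 C, 5% CO2. Blue fluorescence was read at 405/460 nm, with triamterene as reference fluorophore.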

[13] = qHTS assay for small molecule disruptors of the mitochondrial membrane potential - cell viability (AID 720634; calls by dose curve; further: nearly all actives have a fitted effect of over 20% in size; further: potency means the concentration at half of the fitted maximal effect)
Summary of the method: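 Cells: HepG2, 2,000/well, attached overnight. Compound 1 hr, 37 C/5% CO2. +m-MPI dye, +CellTiter-Glo 30 min RT. Readout: luminescence (ATP).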

[14] = qHTS assay to test for compound auto fluorescence at 535 nm (green) in HepG2 cells (AID 720675)
[15] = qHTS assay to test for compound auto fluorescence at 535 nm (green) in HEK293 cell free culture (AID 720682)
Summary of the method: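 Steps: dispense DMEM/10% FBS into empty wells; pin in compound or DMSO; measure fluorescence at 485/535 nm. Values are fluorescein equivalents.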

[16] = target: Glucocorticoid receptor (Homo sapiens) (UniProt P04150); assay: qHTS assay to identify small molecule agonists of the glucocorticoid receptor (GR) signaling pathway (AID 720691; active means well fitted activation curve with a large enough effect in the signal ratio in the repeat runs, not every such curve was filed as active; the % refers to the signal ratio); details: GR-bla HeLa, beta-lactamase reporter ratio, 18 h; activation: at 62.4 µM (top of the series)
Summary of the method: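 Fluorescence intensity from LiveBLAzer B/G FRET substrate (2 h, room temperature) reports beta-lactamase expression driven by the glucocorticoid response element in GR-bla HeLa cells after 18 h compound exposure at 37 C.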

[17] = qHTS assay for small molecules that induce genotoxicity in human embryonic kidney cells expressing luciferase-tagged ATAD5 (AID 651632); further: nearly all actives have a fitted effect of over 15% in size
Summary of the method: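 ATAD5-luc HEK293T, 2,000 cells/well; cpd or DMSO pin-transferred; 16 hr, 37C/5% CO2; Amplite 30 min RT; luminescence.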

[18] = target: Glucocorticoid receptor (Homo sapiens) (UniProt P04150); assay: qHTS assay to identify small molecule antagonists of the glucocorticoid receptor (GR) signaling pathway (AID 720692; active means well fitted inhibition curve with a large enough effect in the signal ratio in the repeat runs, not every such curve was filed as active; the % refers to the signal ratio)
Summary of the method: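 HeLa GR-bla cells; cmpd + dex 5 nM final, 18 h 37 C; LiveBLAzer B/G FRET substrate 2 h RT; fluorescence intensity read. Antagonist mode, qHTS.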

[19] = qHTS assay for small molecule agonists of the p53 signaling pathway - cell viability (AID 651633; calls by dose curve;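 further: p53RE-bla HCT reporter cells with a stable beta-lactamase p53 reporter; nearly all actives have a fitted effect of over 30% in size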)
Summary of the method: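 p53RE-bla cells were treated with compound for 16 hours at 37 C. Cytotoxicity was then measured as CellTiter-Glo luminescence after 30 min at room temperature.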
On the % scale 0 is the no-effect control and ±100 the full control effect; tags describe the fitted curve by direction and shape or compound fluorescence and quenching.

Glucocorticoid receptor (Homo sapiens), sequence (P04150 whole entry, looked up): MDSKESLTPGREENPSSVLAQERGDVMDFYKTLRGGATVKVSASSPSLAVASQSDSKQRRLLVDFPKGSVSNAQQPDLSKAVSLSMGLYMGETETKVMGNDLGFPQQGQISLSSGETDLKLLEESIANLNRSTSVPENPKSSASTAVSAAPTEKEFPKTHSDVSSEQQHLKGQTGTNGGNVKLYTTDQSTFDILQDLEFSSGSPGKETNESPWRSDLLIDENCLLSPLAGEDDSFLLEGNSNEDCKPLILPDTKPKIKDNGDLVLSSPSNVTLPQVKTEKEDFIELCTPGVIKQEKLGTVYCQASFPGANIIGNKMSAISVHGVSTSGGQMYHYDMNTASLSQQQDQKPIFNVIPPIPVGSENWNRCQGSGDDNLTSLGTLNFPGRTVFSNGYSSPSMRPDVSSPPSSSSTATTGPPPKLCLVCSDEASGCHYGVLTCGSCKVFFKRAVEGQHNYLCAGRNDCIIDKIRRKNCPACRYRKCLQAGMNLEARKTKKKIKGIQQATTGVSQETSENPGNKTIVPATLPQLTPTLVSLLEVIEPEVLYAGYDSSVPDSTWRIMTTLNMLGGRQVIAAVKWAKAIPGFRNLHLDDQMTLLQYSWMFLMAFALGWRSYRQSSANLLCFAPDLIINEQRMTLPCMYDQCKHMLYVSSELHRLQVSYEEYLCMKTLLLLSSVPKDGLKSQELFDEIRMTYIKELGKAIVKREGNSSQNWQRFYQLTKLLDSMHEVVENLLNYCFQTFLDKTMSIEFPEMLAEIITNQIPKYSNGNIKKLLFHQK

N#Cc1c2ccccc2cc2ccccc12
active: Potency [2] 1720 nM | Potency [4] 1260 nM [fluorescent] | Potency [7] 2510 nM | Potency [10] 2510 nM [fluorescent] | Potency [12] 2820 nM [fluorescent]
inactive: Potency [1] | outcome [3] | outcome [5] | outcome [6] | outcome [8] | outcome [9] | Potency [11]

O.O.O.O.O.O.O.O=S(=O)([O-])[O-].[Co+2]
inactive: Potency [13] | outcome [3] | Potency [14] | Potency [4] | outcome [5] | Potency [7] | outcome [15] | outcome [8] | outcome [9] | Potency [10] | Potency [12]

O=[N+]([O-])[O-].[Tl+]
inactive: Potency [1] | outcome [3] | Potency [14] | Potency [4] | outcome [5] | Potency [7] | outcome [15] | outcome [8] | outcome [9] | Potency [10] | Potency [11] | Potency [12] | Potency [16]

CC1CCCC1
inactive: Potency [13] | Potency [16]

[Cl-].[Cl-].[Cl-].[Yb+3]
inactive: Potency [1] | outcome [3] | Potency [4] | outcome [5] | Potency [7] | outcome [15] | outcome [8] | outcome [9] | Potency [10] | Potency [11] | Potency [12]

CCNS(=O)(=O)C(F)(F)C(F)(F)C(F)(F)C(F)(F)C(F)(F)C(F)(F)C(F)(F)C(F)(F)F
active: Potency [13] 5220 nM | Potency [2] 1850 nM
inactive: Potency [17] | outcome [3] | Potency [14] | Potency [4] | outcome [5] | outcome [6] | Potency [7] | outcome [15] | outcome [8] | outcome [9] | Potency [10] | Potency [11] | Potency [12]

CC(Cc1ccc(O)cc1)NCC(O)c1cc(O)cc(O)c1 (configuration not stated)
inactive: Potency [1] | Potency [13] | Potency [2] | outcome [3] | Potency [14] | Potency [4] | Potency [7] | outcome [15] | outcome [8] | outcome [9] | Potency [10] | Potency [11] | Potency [12] | Potency [16] | Potency [18]

CC(=O)[O-].CC(=O)[O-].[Co+2]
inactive: Potency [19] | Potency [1] | outcome [3] | Potency [4] | outcome [5] | outcome [6] | Potency [7] | outcome [15] | outcome [8] | outcome [9] | Potency [10] | Potency [11] | Potency [12]

CC(=O)[O-].CC(=O)[O-].CC(=O)[O-].[Sb+3]
inactive: activity, negative = cytotoxicity [1] 20.6% [at 8.08 µM] | fluorescence, relative to Rose Bengal [3] -0.0388% [at 3.72 µM] | fluorescence, % of fluorescein control [14] -0.114% [at 3.72 µM] | fluorescence, % of triamterene [4] -0.0361% [at 3.72 µM] | fluorescence, % of fluorescent control [5] 0.24% [at 3.72 µM] | fluorescence, % of fluorescein [6] 0.0079% [at 3.72 µM] | fluorescence, % of fluorescent control [7] -0.0273% [at 3.72 µM] | activity change [15] -0.0203% [at 3.72 µM] | fluorescence, % of fluorescent control [8] -0.102% [at 3.72 µM] | fluorescence, % of Rose Bengal [9] 0.0344% [at 3.72 µM] | fluorescence, % of fluorescent control [10] -0.11% [at 3.72 µM] | fluorescence, % of fluorescent control [12] 0.0192% [at 3.72 µM]

Cc1ccc2cc3c(ccc4ccccc43)c3c2c1CC3
inactive: Potency [17] | Potency [1] | outcome [3] | Potency [4] | outcome [5] | outcome [6] | Potency [7] | outcome [15] | outcome [8] | outcome [9] | Potency [10] | Potency [11] | Potency [12] | Potency [16] | Potency [18]
active: Potency [2] 12200 nM

O.O.O.O=C([O-])[C@H]([O-])[C@@H]([O-])C(=O)[O-].O=C([O-])[C@H]([O-])[C@@H]([O-])C(=O)[O-].[K+].[K+].[Sb+3].[Sb+3]
inactive: Potency [1] | Potency [13] | outcome [3] | Potency [14] | Potency [4] | outcome [5] | Potency [7] | outcome [15] | outcome [8] | outcome [9] | Potency [10] | Potency [11] | Potency [12]

N#CSCc1ccccc1
inactive: Potency [19] | Potency [1] | Potency [13] | outcome [3] | Potency [14] | Potency [4] | outcome [5] | outcome [6] | Potency [7] | outcome [15] | outcome [8] | outcome [9] | Potency [10] | Potency [12] | Potency [16]

CC(=O)[O-].CC(=O)[O-].O.O.[Zn+2]
inactive: Potency [1] | Potency [14] | Potency [4] | outcome [5] | outcome [6] | Potency [7] | outcome [15] | outcome [8] | outcome [9] | Potency [10] | Potency [11] | Potency [12]

CC(=O)[O-].CC(=O)[O-].O.O.O.[Pb+2]
inactive: Potency [19] | outcome [3] | Potency [14] | Potency [4] | outcome [5] | outcome [6] | Potency [7] | outcome [15] | outcome [8] | outcome [9] | Potency [10] | Potency [11] | Potency [12]

CNN
inactive: Potency [19] | Potency [1] | Potency [13] | Potency [2] | outcome [3] | Potency [14] | Potency [4] | outcome [5] | outcome [6] | Potency [7] | outcome [8] | outcome [9] | Potency [10] | Potency [11] | Potency [12]

CC(=O)O.CC(=O)O.CC(=O)O.CC(=O)O.CC(=O)O.CC(=O)O.CC(=O)O.O.O.[Cr].[Cr].[Cr]
inactive: Potency [19] | Potency [1] | outcome [3] | Potency [14] | Potency [4] | outcome [5] | outcome [6] | Potency [7] | outcome [8] | outcome [9] | Potency [10] | Potency [11] | Potency [12]

[C-]1=CC=CC1.[Cl][Zr+2][Cl].c1cc[cH-]c1
inactive: Potency [1] | Potency [13] | outcome [3] | Potency [14] | outcome [5] | outcome [6] | outcome [15] | outcome [8] | outcome [9] | Potency [11]

CCO/N=C(\CC)C1=C(O)CC(c2c(C)cc(C)cc2C)CC1=O (configuration not stated)
inactive: Potency [19] | Potency [1] | Potency [13] | outcome [3] | Potency [14] | Potency [4] | outcome [6] | Potency [7] | outcome [15] | outcome [8] | outcome [9] | Potency [10] | Potency [11] | Potency [12] | Potency [16] | Potency [18]
active: Potency [2] 12200 nM

Oc1ccc2[nH]cc(CCCCN3CC=C(c4ccccc4)CC3)c2c1
inactive: Potency [19] | Potency [1] | Potency [13] | outcome [3] | Potency [14] | Potency [4] | outcome [5] | outcome [6] | Potency [7] | outcome [15] | outcome [8] | outcome [9] | Potency [10] | Potency [11] | Potency [12] | Potency [16]

Oc1cc(Cl)c(Cl)c(Cl)c1Cl
inactive: Potency [17] | Potency [1] | outcome [3] | Potency [14] | Potency [4] | outcome [5] | outcome [6] | Potency [7] | outcome [8] | outcome [9] | Potency [10] | Potency [11] | Potency [12]

O.O.O.O.O.O.O=S(=O)([O-])[O-].[Ni+2]
inactive: Potency [1] | Potency [13] | outcome [3] | Potency [14] | Potency [4] | outcome [5] | outcome [6] | Potency [7] | outcome [15] | outcome [8] | outcome [9] | Potency [10] | Potency [11] | Potency [12]

CC(=O)[O-].CC(=O)[O-].CC(=O)[O-].[Cr+3]
inactive: Potency [19] | Potency [1] | Potency [4] | outcome [5] | outcome [6] | Potency [7] | outcome [8] | outcome [9] | Potency [10] | Potency [11] | Potency [12]
